Measured values published in PubChem BioAssay (NCI).
Compounds without any hit were thinned out: in the full panel of roughly 79,000, 15% have a hit. Cut-off read from the data, not from the text of the source: active = growth inhibition above about 70%; inactive = the rest. Where a SMILES comes first, the peptide text is derived from it. [ ]: non-standard residue; d: D form. The star is where a group is joined. Cbz = O=C(OCc1ccccc1)*; Nva = CCC[CH](N)C(=O)O

Assays:
[1] = NCI Yeast Anticancer Drug Screen. Data for the rad50 strain (AID 155);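 note: 0% = growth of vehicle-only cultures of the same strain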; conditions: S. cerevisiae rad50 strain growth inhibition; at 50.0 µM; stronger effect = higher value
Outline: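 DNA repair mutant yeast, compound exposure, growth read-out; inhibition is taken relative to vehicle.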

[2] = NCI Yeast Anticancer Drug Screen. Data for the mec2-1 strain (AID 157); conditions: S. cerevisiae mec2-1 strain, at 50.0 µM, stronger effect = higher value
Outline: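 Mutant yeast (mec2-1) grown with compound; growth inhibition relative to vehicle control reported.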

[3] = NCI Yeast Anticancer Drug Screen. Data for the sgs1 mgt1 strain (AID 161);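 note: 0% = growth of cultures given vehicle only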; conditions: S. cerevisiae sgs1 mgt1 strain, at 50.0 µM, stronger effect = higher value
Outline: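 Compounds are added to genetically altered yeast, and growth is compared with cultures given vehicle alone to give percent inhibition.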

[4] = NCI Yeast Anticancer Drug Screen. Data for the cln2 rad14 strain (AID 165);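 note: 0% = growth equal to vehicle treated cultures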; conditions: S. cerevisiae cln2 rad14 strain, at 50.0 µM, stronger effect = higher value
Outline: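 Readout is yeast growth inhibition versus vehicle-treated controls, using a strain with cln2 and rad14 alterations exposed to compound.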

[5] = NCI Yeast Anticancer Drug Screen. Data for the bub3 strain (AID 167); conditions: S. cerevisiae bub3 mutant strain, at 50.0 µM, stronger effect = higher value
Outline: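 In this screen, a yeast mutant lacking normal mitotic checkpoint function is challenged with compound. Relative growth versus vehicle gives the inhibition value.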

[6] = NCI Yeast Anticancer Drug Screen. Data for the mlh1 rad18 strain (AID 175); conditions: S. cerevisiae mlh1 rad18 strain growth inhibition; at 50.0 µM; stronger effect = higher value
Outline: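 Genetically defined yeast (DNA repair-deficient) exposed to compounds; growth inhibition determined relative to vehicle.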

Measured: growth inhibition

O=C(Nc1ccccc1-c1n[nH]c(=S)[nH]c1=O)C(F)(F)F
inactive: [1] -2.45% | [2] 2.05% | [3] -10.3% | [4] -7.35% | [5] -65.8% | [6] 30.8%

CC(O)COc1ccc(C(C)(C)C)cc1 (stereo unspecified)
inactive: [1] 3.25% | [2] -4.2% | [3] -2.45% | [4] -13% | [5] 10.8% | [6] 2.6%

COC(=NC(C)C)NC(C)C
inactive: [1] 6.3% | [2] -17.2% | [3] 5.65% | [4] 14.2% | [5] 5.4% | [6] 14.4%

C[Si](C)(CCCOC(N)=O)COC(N)=O
inactive: [1] -15.2% | [2] -6.55% | [3] -18.4% | [4] -4.1% | [5] 4.8% | [6] -18.9%

O=C(O)Cn1c[n+](NC(=O)Cc2ccccc2)cn1
inactive: [1] -19.6% | [2] -25.4% | [3] -25% | [4] -41.8% | [5] -34.5% | [6] -10.8%

O=C(O)c1cc2cc(Br)ccc2c(Br)c1O
inactive: [1] -3.75% | [2] -25.7% | [3] -8% | [4] -71.3% | [5] -24.2% | [6] -3.85%

CSc1c(C#N)c2c(Cl)ncnc2n1C(C)=O
inactive: [1] 1.7% | [2] 14.3% | [3] 9.95% | [4] -71.5% | [5] -7.5% | [6] 5.35%

CC1=NN(C(=O)Cc2ccccc2)C(=O)/C1=C\c1ccccc1O
inactive: [1] -10.1% | [2] -39% | [3] -43.2% | [4] -5.7% | [5] -26.2% | [6] -39.9%

CC(=O)OC1C(COC(=O)c2ccccc2)OC(Nc2ncc(-c3ccc(Br)cc3)s2)C(OC(=O)c2ccccc2)C1OC(=O)c1ccccc1 (stereo unspecified)
inactive: [1] 1.05% | [2] 15.4% | [3] -5.9% | [4] 31.9% | [5] -3.55% | [6] -39.9%

N#Cc1ccc2ccccc2c1
inactive: [1] 4.65% | [2] -7% | [3] 3% | [4] -4.65% | [5] 10.7% | [6] -16.8%

CCC(CCC(=O)O)C1CCCCC1 (stereo unspecified)
inactive: [1] 29.1% | [2] 20.9% | [3] 31.1% | [4] 45.9% | [5] 46.1% | [6] 13.2%

COS(=O)(=O)C=C(c1ccccc1)c1ccccc1
inactive: [1] 12.8% | [2] -27.1% | [3] 15.7% | [4] -24.5% | [5] 6.4% | [6] -1.95%

CC(=N\N=C\c1ccccn1)/C(C)=N/N=C(C)/C(C)=N/N=C(C)/C(C)=N/N=C/c1ccccn1
inactive: [1] 31.7% | [2] 22.2% | [3] 21.4% | [4] 14.2% | [5] 15.2% | [6] -34%

COC(=O)Nn1cc(C(C(C)=O)C(C)=O)c(C(C)=O)c1C
inactive: [1] -6.9% | [2] -0.15% | [3] 7.9% | [4] -35.6% | [5] -0.05% | [6] 17.9%

CC(C(=O)c1ccc(Cl)cc1)[n+]1cc(Br)cc(Br)c1 (stereo unspecified)
inactive: [1] -22.6% | [2] -14.2% | [3] -9.3% | [4] -19.4% | [5] -21.4% | [6] -10.2%

O=C(Nc1ccccc1)NC1CCCC1
inactive: [1] 4.65% | [2] 7.85% | [3] -1.8% | [4] -5.5% | [5] -12.2% | [6] -1.2%

C(=N/n1nnc(-c2ccccc2)n1)/c1ccccc1
inactive: [1] -2.4% | [2] -10.1% | [3] -3% | [4] -44.1% | [5] -5.3% | [6] -6.05%

C/C(=N\N=C\N(C)S(=O)(=O)c1ccc(C)cc1)c1ccccc1
inactive: [1] -10.7% | [2] -2.8% | [3] -6.3% | [4] -6.25% | [5] 1.55% | [6] -2.7%

N#Cc1c(N)[nH]c(=S)c(C#N)c1-c1ccccc1
inactive: [1] 45.9% | [2] 35.5% | [3] 47.4% | [4] 33.5% | [5] 31.4% | [6] 35.1%

O=C1c2cccc3cccc(c23)C1(O)S(=O)(=O)O (stereo unspecified)
inactive: [1] 4.6% | [2] -2.1% | [3] 0.85% | [4] -13.8% | [5] 21.5% | [6] 6.95%

CC(C)COc1ccc(O)cc1
inactive: [1] 8.95% | [2] -3.55% | [3] -16.5% | [4] -43.5% | [5] -11% | [6] 3.35%

COc1ccc(-n2c(C)c(COC(C)=O)c(COC(C)=O)c2C)cc1
inactive: [1] -5.4% | [2] -18.2% | [3] -0.55% | [4] -2.8% | [5] -7.55% | [6] -55.2%

Brc1ccc(-c2ccc(Br)cc2)cc1
inactive: [1] -4.45% | [2] -4.35% | [3] 6.25% | [4] -44% | [5] -19.1% | [6] -5.25%

CCCC(C(O)CC)[N+](=O)[O-] (stereo unspecified)
inactive: [1] 8.65% | [2] -16.1% | [3] 11.7% | [4] 5.35% | [5] -6.25% | [6] 21.6%

O=C(O)/C=C/C(=O)N(c1ccccc1)N(C(=O)/C=C/C(=O)O)c1ccccc1
inactive: [1] 5.9% | [2] -9.05% | [3] 5.15% | [4] 5.65% | [5] 5.55% | [6] 17.5%

O=C(NCc1ccccc1)C(c1ccccc1)c1ccccc1
inactive: [1] 1.85% | [2] 4.9% | [3] 2.6% | [4] 5.7% | [5] -9.1% | [6] 0.8%

COc1cccc([N+](=O)[O-])c1
inactive: [1] 18.3% | [2] 32.2% | [3] -14.8% | [4] -5.9% | [5] -0.9% | [6] 5.75%

O=[N+]([O-])c1ccc2[nH]ccc2c1
inactive: [1] 8.75% | [2] -4.25% | [3] -2.7% | [4] 10.7% | [5] 3.6% | [6] 7.5%

O=C1NCCc2c1sc1ccccc21
inactive: [1] -9.95% | [2] 2.45% | [3] -0.95% | [4] 1.5% | [5] -1.05% | [6] -6.9%

O=C1CCSc2c(cnc3ccccc23)N1
inactive: [1] -17.1% | [2] -12.4% | [3] -26.4% | [4] -18.1% | [5] -18.6% | [6] -46.8%

COc1cccc(CSCC(=O)O)c1
inactive: [1] -9.3% | [2] -26.5% | [3] -44.2% | [4] 7.25% | [5] -17.6% | [6] -1.6%

O=C(O)CCSc1ccccc1[N+](=O)[O-]
inactive: [1] 31.6% | [2] -8.6% | [3] 23.4% | [4] -10.3% | [5] -0.9% | [6] 19.9%

CCOc1ccc(C(CC)c2cc3c(cc2OC)OCO3)cc1 (stereo unspecified)
inactive: [1] -1.95% | [2] -0.1% | [3] -9.35% | [4] -42.8% | [5] 6% | [6] -1.7%

Clc1ccc(N=CNc2ccc(Cl)cc2)cc1
inactive: [1] -10.2% | [2] -2.85% | [3] -6.55% | [4] -14.2% | [5] 43.2% | [6] -2.35%

CNC(=O)c1cccc([N+](=O)[O-])c1
inactive: [1] 32.1% | [2] 19.8% | [3] 21.7% | [4] -31.2% | [5] 7.25% | [6] 30.2%

CCCC(NC(=O)OCc1ccccc1)C(=O)NC(C(=O)O)C(C)CC (stereo unspecified) (Cbz-[Nva]-Ile-OH; configuration not given here)
inactive: [1] 26.3% | [2] 12.4% | [3] 2.75% | [4] 29.1% | [5] 4.55% | [6] 9.6%

CCOC(=O)C1=C(C)Oc2cc3c(cc2C1c1cc(OC)c(O)c(OC)c1)OCO3 (stereo unspecified)
inactive: [1] 33.8% | [2] 1.65% | [3] 38.5% | [4] 9.75% | [5] 27.4% | [6] 50.5%

CCCCCCCCCCCCCCCC(=O)OCC(O)C1OC(=O)C(O)=C1O (stereo unspecified)
inactive: [1] 28.1% | [2] -0.75% | [3] 4.6% | [4] 9.15% | [5] 24.2% | [6] 46.7%

O=c1[nH]c2cc(Cl)ccc2nc1/C(=N\O)C(O)c1ccc(Cl)cc1Cl (stereo unspecified)
inactive: [1] -9.9% | [2] -24.4% | [3] -0.35% | [4] 20.6% | [5] -5.6% | [6] -13.2%

CC(C)CCCCCCCCCCCCC(=O)NCC(=O)NC1C(C)OC(Nc2ncnc3c2ncn3C)C(O)C1O (stereo unspecified)
inactive: [1] 10% | [2] -14.5% | [3] 9.3% | [4] 15.6% | [5] 4.05% | [6] 11.4%

CC(=O)Nc1ccc(CCc2ccc(NC(C)=O)cc2)cc1
inactive: [1] -2.9% | [2] -13.7% | [3] -7.3% | [4] -60.2% | [5] 5.6% | [6] -12.3%
